Inconclusive results are not listed. Entries that show only a call come without a potency. Calls of active or inactive are those of the source. Calls come from the whole dose curve; as a rule, active = well fitted activation curve with a large enough effect; inconclusive = small, poorly fitted or top-dose-only effect; inactive = no such curve, though single readings can be large or run the other way.
Assay: qHTS assay for re-activators of p53 using a Luc reporter: Hit Validation; note: nearly all actives have a fitted effect of over 75% in size
Conditions: p53-responsive luciferase reporter cells, luminescence; series mostly up to 46.1 µM
Excerpt: The p53 tumor suppressor plays a key role in suppression of tumorigenesis and in human carcinogenesis. It is frequently found inactivated in human cancers, mainly by point mutation. These point mutations are found in a wide variety of human cancers and a majority of them affect the DNA binding domain of the protein. The point mutations either alter native p53 conformation or abolish DNA contact. Additionally, cancer cells with p53 mutations are more resistant to chemo-radiation therapies.
In order to find activators to reactivate this important protein, a cell-based screen for p53-dependent luciferase-reporter expression was developed. A p53-null H1299 lung cancer cell line was stably co-transfected with a temperature sensitive p53 mutant, p53-A138V, and a p53-responsive BP100-luciferase reporter. This cell model has previously been characterized in a gene chip profiling experiment for p53 activation. By lowering the culture temperature from 37 deg C (mutant p53 conformation) to 32 deg C (w.t. p53 conformation), a 30-60 fold increase in activation of luciferase activity is observed. At assay temperate, 37 deg C, basal reporter expression is very low and after the addition of detection reagent, a luminescent read-out is carried out. This is the hit validation assay, confirming the hits identified from the primary screen.
NIH Chemical Genomics Center [NCGC]
NIH Molecular Libraries Probe Production Centers Network [MLPCN]
Assay Provider (PI): Yi Sung, University of Michigan at Ann Arbor
5ul of 1000 cells per well are dispensed in all wells except column 4, into white solid-bottom TC-treated Kalypsys plates. The cells are kept in Opti-MEM and supplemented with 10% FBS and dispensed using a Multidrop (Thermo). Then using the Kalypsys pin-tool, 23nl of compounds are pinned. The compounds are starting concentration at 10mM, with 1:5 dilution, 4 points, and the control compound nocodazole is pinned in column 1 at 25mM, 1:3 dilution, in duplicate, 25mM nocodazole is pinned in column 2. Please note, all concentrations are working concentrations. 5ul of 1pM purified luciferase enzyme is dispensed using the Kalypsys dispenser in column 4. Plates are incubated for 24 hrs at 37 deg C, 5% CO2, and 95% humidity. Then 4ul of the detection reagent Amplite (ABD Bioquest) is added using the Kalypsys dispenser. Plates are incubated for 10 min at ambient room temperature and are then read on the ViewLux (Perkin Elmer) using a clear filter for a luminescent read-out.
Potency is the fitted concentration of half-maximal effect.

Structure (SMILES) | Potency | activation
COC(=O)C1=C(c2cccc(C#N)c2)C[C@@H]2CC[C@H]1N2C(=O)NC1CC1 | inactive | 
O=C(N/N=C/c1c(O)n(Cc2ccccc2)c(=O)[nH]c1=O)c1ccccc1 |  | -38.5% [at 9.22 µM] (inactive)
N=C1c2ccccc2CN1CC(=O)c1ccccc1 | 20.6 µM (active) | 
COc1ccc(NC(=O)C2C3CCC(O3)C2C(=O)O)c(OC)c1 (stereo unspecified) | inactive | 
Nc1ccccc1N=Cc1c(O)n(CCC2=CCCCC2)c(=O)[nH]c1=O | inactive | 
COc1ccc(CN2CCNCC2)cc1 | inactive | 
O=C(N/N=C/c1c(O)n(C2CC2)c(=S)[nH]c1=O)c1ccccc1 | inactive | 
O=C(c1cc2c(s1)CCCC2)N1CCC2(CC1)OCCO2 | inactive | 
Nc1c(C(=O)NCc2ccco2)c2nc3ccccc3nc2n1Cc1ccc(F)cc1 | inactive | 
COC(=O)C1=C(c2ccc(F)cc2OCc2ccccc2)C[C@@H]2CC[C@H]1N2C(=O)NCCOc1ccc(OC)cc1 | inactive | 
Cc1cc(N2C(=O)C3CCCN3C2c2sccc2C)no1 (stereo unspecified) | inactive | 

Reference: PubChem BioAssay AID624305 (National Center for Advancing Translational Sciences (NCATS), 2012)
